WRN helicase inh – qHTS for Inhibitors of WRN Helicase. WRN helicase unwinding, fluorescent forked duplex, kinetic. AID 651768, 2012. Potency, µM (top dose mostly 114 µM), usual class: inhibitors. Bifunctional 3'-5' exonuclease/ATP-dependent helicase WRN (Homo sapiens), Q14191. 360,000 compounds, 0.46% hits; also: nearly all actives have a fitted effect of over 55% in size
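Enzyme (20 nM final) and test compound sit together 15 min at room temperature before substrate addition. Substrate is a single-forked duplex oligonucleotide (100 nM) labelled with fluorophore and quencher, with 2 mM ATP; helicase unwinding raises red fluorescence, read kinetically.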
Pol eta inh – qHTS for Inhibitors of Polymerase Eta; DNA polymerase eta (Homo sapiens), Q9Y253; 390,000 compounds, 1.2% hits; recombinant Pol eta, fluorescent DNA replication assay; AID 588591, 2011; Potency, µM (series often up to 114 µM), hits mostly inhibitors
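Pol eta at 10 nM preincubated with compounds 15 min at room temperature; reaction started with fluorescent substrate (50 nM final) and read kinetically at 0 and 10 min.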
Pol iota inh – qHTS for Inhibitors of Polymerase Iota; Pol iota fluorescent replication assay, 10 min; DNA polymerase iota (Homo sapiens), Q9UNA4; AID 588590, 2011; 390,000 compounds, 1% hits; Potency, µM (highest dose often 115 µM), most hits filed as inhibitors
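Fluorescent replication assay read twice, at 0 min and 10 min after adding 50 nM (final) substrate. Enzyme (10 nM) and compounds were first incubated 15 min at room temperature; enzyme-free buffer wells were negative controls.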
Pol beta inh – qHTS Assay for Inhibitors of DNA Polymerase Beta | 340,000 compounds, 1.3% hits | Pol beta primer extension/strand displacement, fluorescence kinetic | AID 485314, 2010 | Potency, µM (series often up to 114 µM), most hits filed as inhibitors | P06746
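Reaction started by 50 nM substrate onto compound-treated Pol beta (10 nM, 15 min preincubation, room temperature); plates read at 0 min and 10 min. Normalized concentration-effect data fitted by four-parameter Hill equation.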
PI5P4K alpha inh – qHTS for Inhibitors of phosphatidylinositol 5-phosphate 4-kinase (PI5P4K); PI5P4Kalpha enzyme, ADP-Glo luminescence, 60 min; active compounds read low; 330,000 compounds, 1.2% hits; Phosphatidylinositol 5-phosphate 4-kinase type-2 alpha (Homo sapiens), P48426; max response, %; active = max response of -50% or lower; inconclusive = between -30% and -50%; inactive = -30% or higher; also: value at the top dose of about 77 µM
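Luminescence from ADP-Glo served as readout of PI5P4Kalpha activity in a qHTS format. Reaction: enzyme, substrate, compound, ATP at 5 microM final, 60 min at RT.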
Pol kappa inh – qHTS for Inhibitors of Polymerase Kappa; DNA polymerase kappa (Homo sapiens), Q9UBT6; purified Pol kappa, fluorescent DNA synthesis assay, 10 min; Potency, µM (series often up to 107 µM), usual class: inhibitors; 400,000 compounds, 0.53% hits
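10 nM Pol kappa preincubated 15 min at room temperature with compounds, then reaction started with substrate at 50 nM final. Fluorescence read kinetically at 0 and 10 min; buffer-only wells served as negative control.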
TbPGK inh – qHTS for inhibitors of Phosphogylcerate Kinase: Hit Validation Screen; TbPGK coupled GAPDH assay, Kinase-Glo luminescence; shares compounds with Pol kappa inh; 500 compounds, 79% hits; Potency, µM (top dose mostly 57.5 µM), most hits filed as inhibitors; also: nearly all actives have a fitted effect of over 65% in size
Target sequence (P07378 whole entry, looked up): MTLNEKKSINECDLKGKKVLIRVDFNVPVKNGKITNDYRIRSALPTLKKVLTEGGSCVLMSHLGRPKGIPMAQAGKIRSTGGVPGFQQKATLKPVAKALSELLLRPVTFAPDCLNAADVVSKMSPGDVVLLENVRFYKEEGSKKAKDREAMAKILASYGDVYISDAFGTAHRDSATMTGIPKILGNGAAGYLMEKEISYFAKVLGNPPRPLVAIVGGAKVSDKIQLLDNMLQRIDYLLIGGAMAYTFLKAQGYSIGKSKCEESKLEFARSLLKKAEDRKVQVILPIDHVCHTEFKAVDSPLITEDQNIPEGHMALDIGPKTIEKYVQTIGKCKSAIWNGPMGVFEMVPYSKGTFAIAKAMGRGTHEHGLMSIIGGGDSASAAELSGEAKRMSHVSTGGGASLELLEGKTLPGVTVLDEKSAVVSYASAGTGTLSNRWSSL
POLI cherry-pick – qHTS for Inhibitors of Polymerase Iota: Confirmatory Assay for Cherry-picked Compounds; shares compounds with Pol kappa inh; Pol iota primer extension, TAMRA/BHQ fluorescence; Potency, µM, hits mostly inhibitors; 1,500 compounds, 77% hits
Numbers stand for hits; n = inactive; u = inconclusive; x = no result given; [ ] = dose if it differs, or a comment. Shown are actives, neighbours in structure and some others; about 2.8% of the full set was active somewhere. Unless noted, calls follow the shape of the dose curve; as a rule, active = well fitted curve in the direction sought with a large enough effect; inconclusive = small, poorly fitted or top-dose-only effect, or another doubt; inactive = no such curve, though single readings can be large; an effect the other way counts as inactive or inconclusive.

SMILES	WRN helicase inh	Pol eta inh	Pol iota inh	Pol beta inh	PI5P4K alpha inh	Pol kappa inh	others
CCOCCCn1c(SCC(=O)OCC)nc2c(sc3ccccc32)c1=O	x	n	n	n	x	n
CCN(CC)c1ccc2nc3ccccc3[n+](CC)c2c1	u	u	u	u	u	n	TbPGK inh=33µM
O=S1(=O)Nc2c(ccc3cccnc23)-c2ccccc21	n	n	u	n	x	n
CC(C)C[C@H](NC(=O)[C@H](Cc1c[nH]c2ccccc12)NC(=O)[C@H](CCCCN)NC(=O)CNC(=O)[C@H](CC(C)C)NC(=O)[C@H](CO)NC(=O)[C@@H](N)Cc1cnc[nH]1)C(=O)NCC(=O)N[C@@H](Cc1cnc[nH]1)C(=O)N1CCC[C@H]1C(=O)N[C@@H](CC(=O)O)C(=O)N[C@@H](CCCCN)C(=O)N[C@@H](Cc1ccccc1)C(=O)O	x	x	x	x	x	n
Cc1cc(=O)oc2cc(OCC(=O)N/N=C/c3ccccc3O)ccc12	n	17.8µM	n	3.16µM	n	n	POLI cherry-pick=u
Cc1ccc(Cn2c(SCc3ccc(C(=O)N4CCCCCC4)cc3)nc3ccncc32)cc1	x	n	n	n	x	n
COc1ccc(S(=O)(=O)c2c(SC)nn(Cc3ccccc3C)c2NC(C)=O)cc1	x	n	n	n	x	n
O=C(O)c1ccc2c(c1)C(=O)N(Cc1ccc3c(c1)OCO3)C2=O	n	n	u	n	n	n
O=C(O)CSCC(=O)Nc1ccc(-c2nc3ccccc3s2)cc1	n[11.6 µM]	44.7µM	n	u	u	n	TbPGK inh=u
O=S(=O)(O)c1ccc2c(c1)-c1nc-2nc2[nH]c(nc3nc(nc4[nH]c(n1)c1ccc(S(=O)(=O)O)cc41)-c1ccc(S(=O)(=O)O)cc1-3)c1ccc(S(=O)(=O)O)cc21	x	x	x	x	x	n
CCCOc1ccc(C(=O)Nc2cc3c(cc2N2CCOCC2)n(C)c(=O)n3C)cc1	x	n	n	n	x	n
COc1ccc(CN(C)c2ccc(-c3nc(-c4ccc(OC)c(OC)c4)no3)cc2[N+](=O)[O-])cc1	x	n	n	u	x	n
O=C(CC(c1cccs1)N1Cc2ccccc2C1=O)Nc1ccccc1F (stereo not given)	x	n	n	n	x	n
Cc1cccc(/C(N)=N/OC(=O)c2ccc3c(c2)OCO3)c1	n	n	n	n	u	n	TbPGK inh=10µM
CCOc1ccc(-c2c(C(=O)N/N=C/c3cccnc3)nnn2-c2nonc2N)cc1	n	u	22.4µM	u	n	u	POLI cherry-pick=u
c1csc(-c2nc3ccccn3c2NC2CCCCC2)c1	n	n	n	n	n	n
COc1ccc(/C=N/Nc2nncc3ccccc23)cc1	n	n	n	n	n	n	TbPGK inh=18.3µM
C#CCOCCOCCOCCNc1nc(N2CCN(C(=O)[C@H](Cc3cc4ccccc4[nH]3)n3cc([C@@H](N)C(C)CC)nn3)CC2)nc(N2CCN(C(=O)[C@H](Cc3cc4ccccc4[nH]3)n3cc([C@@H](N)Cc4ccc(O)cc4)nn3)CC2)n1 (stereo not given in full)	x	x	x	n	x	x
C[n+]1ccnc2cc(Cl)ccc21	x	x	u	x	x	n
Cc1nc(SC(C)C(=O)Nc2cccc(C(F)(F)F)c2)c2c(C)c(C(=O)O)sc2n1 (stereo not given)	u	u	n	u	n	u	POLI cherry-pick=34
COc1ccccc1NC(=O)c1cc2ccccc2o/c1=N\O	100µM	u	79µM	20µM	n	n	POLI cherry-pick=u
Cc1csc(NC(=O)c2cn3ccccc3n2)n1	n	n	n	u	n	n	TbPGK inh=18.3µM
COc1cccc(NC(=O)Cn2c(=O)n(Cc3ccccc3)c(=O)c3c2c2cc(C)ccc2n3C)c1	x	n	n	n	x	n
Cc1ccc2cc3c(N)c(C(=O)Nc4c(C)[nH]c(=O)[nH]c4=O)sc3nc2c1	n	u	u	u	n	n
Cc1nn(C(C)C(=O)NCc2cccc(F)c2)c(=O)c2c1sc1ccccc12 (stereo not given)	x	n	n	n	x	n
CC1=Nc2cc(C(=O)NC3CCCC3)ccc2Sc2ccc(Br)cc21	x	n	n	n	x	n
